USP28 inh – inhibitors of human USP28 deubiquitinase. AID 1645857, 2021. inhibition, % at 25 µM. actives 3% (n = 47,000). purified USP28, Ub-rhodamine cleavage fluorescence, 30 min. Ubiquitin carboxyl-terminal hydrolase 28 (Homo sapiens), Q96RU2
USP17 block – inhibitors of human USP17 deubiquitinase | actives 6.5% (n = 47,000) | AID 1645855, 2021 | Ubiquitin carboxyl-terminal hydrolase 17-like protein 5 (Homo sapiens), A8MUK1 | inhibition, % at 50 µM | purified USP17, Ub-rhodamine cleavage fluorescence, 3 h
USP8 inh – inhibitors of human USP8 deubiquitinase; Ubiquitin carboxyl-terminal hydrolase 8 (Homo sapiens), P40818; purified USP8, Ub-rhodamine cleavage fluorescence, 30 min; inhibition, % at 20 µM; actives 4.2% (n = 47,000); AID 1645853, 2021
USP30 inh – inhibitors of human USP30 deubiquitinase; Ubiquitin carboxyl-terminal hydrolase 30 (Homo sapiens), Q70CQ3; purified USP30, Ub-rhodamine cleavage fluorescence; inhibition, % at 25 µM; actives 5.3% (n = 47,000); AID 1645860, 2021
USP10 inh – inhibitors of human USP10 deubiquitinase | inhibition, % at 20 µM | purified USP10, Ub-rhodamine fluorescence, 60 min | actives 1.1% (n = 47,000) | AID 1645856, 2021 | Ubiquitin carboxyl-terminal hydrolase 10 (Homo sapiens), Q14694
Target sequence (Q14694 whole entry, looked up): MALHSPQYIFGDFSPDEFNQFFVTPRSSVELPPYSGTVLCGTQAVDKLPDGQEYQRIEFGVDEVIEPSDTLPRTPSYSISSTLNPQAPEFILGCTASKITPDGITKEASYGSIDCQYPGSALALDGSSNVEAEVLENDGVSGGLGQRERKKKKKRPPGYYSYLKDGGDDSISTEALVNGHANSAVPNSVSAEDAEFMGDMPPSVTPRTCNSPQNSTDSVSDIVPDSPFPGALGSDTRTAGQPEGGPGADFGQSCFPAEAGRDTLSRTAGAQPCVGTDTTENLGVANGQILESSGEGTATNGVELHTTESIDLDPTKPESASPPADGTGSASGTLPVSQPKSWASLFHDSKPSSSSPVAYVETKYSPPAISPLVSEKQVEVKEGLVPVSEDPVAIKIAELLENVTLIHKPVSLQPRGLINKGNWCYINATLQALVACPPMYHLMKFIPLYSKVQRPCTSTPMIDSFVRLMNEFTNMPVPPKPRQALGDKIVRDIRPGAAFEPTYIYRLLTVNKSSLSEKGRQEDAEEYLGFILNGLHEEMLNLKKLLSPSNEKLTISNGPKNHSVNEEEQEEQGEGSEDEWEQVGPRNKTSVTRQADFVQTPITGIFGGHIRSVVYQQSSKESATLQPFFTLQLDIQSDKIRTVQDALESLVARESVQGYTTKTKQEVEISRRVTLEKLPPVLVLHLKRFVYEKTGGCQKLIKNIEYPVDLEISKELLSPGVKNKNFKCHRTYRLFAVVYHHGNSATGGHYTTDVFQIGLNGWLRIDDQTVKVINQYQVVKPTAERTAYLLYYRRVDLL
An asterisk follows results filed as active. Most compounds without a hit are left out; they make up all but 14% or so of the library. No stated cut-off is given here; in the data, active means inhibition above about 30%; inactive means the rest.

Screening O=S(=O)(c1ccccc1Cl)N1CCN(CCOc2ccccc2)CC1 returned USP28 inh -3.9, USP17 block -0.1, USP8 inh -13.1, USP30 inh -10.5 and USP10 inh 3.6.
Screening COc1cc2c(cc1OC)CN(Cc1cc(=O)n3ccsc3n1)CC2 returned USP28 inh -44.9, USP17 block 11.3, USP8 inh 55.7*, USP30 inh -221.9 and USP10 inh -11.7.
Screening O=C1C[C@@H]2O[C@H](CNC(=O)[C@@H]3CN(CCN3C(=O)c3ccc(F)cc3)C(=O)[C@@H]3C[C@@H](CN3Cc3ccccc3)N1)[C@@H](O)[C@H]2O returned USP28 inh 5.6, USP17 block 9.1, USP8 inh 1.7, USP30 inh -4.7 and USP10 inh 0.1.
For Cc1nc2ccc(S(=O)(=O)NCC(=O)N3CCC(Cc4ccccc4)CC3)cc2s1 the results were USP28 inh 0.7, USP17 block 0.4, USP8 inh -16.2, USP30 inh -0.7 and USP10 inh 3.6.
Screening O=C(CNC(=O)c1cc2ccccc2[nH]1)Nc1ccc2c(c1)OCCO2 returned USP28 inh 18.1, USP17 block 50.5*, USP8 inh 4.5, USP30 inh 25.1 and USP10 inh 5.1.
For COc1ccc(C(=O)N2CCN(C3CCN(Cc4c(C)noc4C)CC3)C(=O)C2)c(C)c1 the results were USP28 inh 4.5, USP17 block 12.9, USP8 inh 17.6, USP30 inh 3.9 and USP10 inh -3.5.
Screening COc1ccc(C(NC(=O)c2nc3n(n2)-c2ccccc2S(=O)(=O)N3)C(C)C)cc1 (centres undefined) returned USP28 inh 17.7, USP17 block 32.9*, USP8 inh 9.2, USP30 inh 13.9 and USP10 inh 30.4*.
For COc1ccc2c(C)c(CC(=O)N3CCN(c4ccccc4)CC3)c(=O)oc2c1 the results were USP28 inh 8.5, USP17 block -11.5, USP8 inh -3.2, USP30 inh 12.0 and USP10 inh -0.7.
Screening COc1ccccc1-c1noc2ncnc(N(Cc3ccco3)CC3CCCO3)c12 (centres undefined) returned USP28 inh 16.7, USP17 block 18.1, USP8 inh 12.2, USP30 inh 36.1* and USP10 inh 2.7.
Screening CCc1ccc(-c2cc(C(=O)N3CCN(c4ncccn4)CC3)[nH]n2)cc1 returned USP28 inh -17.2, USP17 block -1.9, USP8 inh -0.9, USP30 inh 4.6 and USP10 inh 2.3.
Screening O=C(Nc1ccc2c(c1)OCO2)c1cnc(N2CCOCC2)nc1 returned USP28 inh 16.7, USP17 block 39.5*, USP8 inh 81.0*, USP30 inh -0.3 and USP10 inh 0.0.
Screening CCOC(=O)c1c(N)n(CC(C)NC(=O)C2CC2)c2nc3ccccc3nc12 (centres undefined) returned USP28 inh -6.7, USP17 block 30.4*, USP8 inh 25.3, USP30 inh -40.3 and USP10 inh -1.4.
`Cc1cc2oc(=O)cc(COC(=O)c3ccc4[nH]c(C)c(C)c4c3)c2cc1Cl` gave USP28 inh -2.0, USP17 block 45.9*, USP8 inh 22.9, USP30 inh -97.8 and USP10 inh 6.2.
`O=C(Nc1ccc(F)cc1)c1noc2c1CCc1sccc1-2` gave USP28 inh 6.4, USP17 block 35.8*, USP8 inh -1.0, USP30 inh 3.3 and USP10 inh 0.6.
`CC(NC(=O)Cn1cnc2ccccc2c1=O)c1ccc(Cl)cc1Cl` (centres undefined) gave USP28 inh -4.6, USP17 block 20.2, USP8 inh -0.3, USP30 inh 6.6 and USP10 inh -2.1.
For O=C(NCc1ccc(C(F)(F)F)cc1)C1CCN(c2nc3nc[nH]c(=O)c3s2)CC1 the results were USP28 inh 10.5, USP17 block 42.5*, USP8 inh -8.0, USP30 inh 14.2 and USP10 inh 2.3.
